Measured values from the antibiotic and cytotoxicity screens of Wong et al. (2023).
The campaign covered roughly 39,000 compounds. About 3,300 (8.5%) were called active. This excerpt belongs to a sample that is enriched for actives.

Test system: HepG2
Experiment: cytotoxicity call (relative viability < 0.9)
Details: 10 µM

Structure (SMILES) | cytotoxicity call
COC(=O)C1=CO[C@@H](O[C@@H]2O[C@H](CO)[C@@H](O)[C@H](O)[C@H]2O)[C@@H]2[C@@H](C)[C@@H](O)C[C@H]12 | inactive
CC1(O)CCC(C(C)(C)O)CC1.O (configuration not stated) | inactive
C[C@@H]1CN([C@H](C)CO)C(=O)Cc2cc(NS(=O)(=O)c3ccc(Cl)cc3)ccc2O[C@@H]1CN(C)Cc1ccc(Cl)c(Cl)c1 | active
COc1ccc(CN(C)C[C@H]2OCCCC[C@@H](C)Oc3ccc(NC(=O)Nc4ccccc4)cc3C(=O)N([C@@H](C)CO)C[C@H]2C)cc1 | active
Cc1ccc(S(=O)(=O)Nc2ccc3c(c2)C(=O)N([C@@H](C)CO)C[C@H](C)[C@@H](CN(C)Cc2ccc(-c4ccccc4)cc2)O3)cc1 | inactive
Nc1ncn(C2OC(CO)C(O)C2O)c(=O)n1 (configuration not stated) | active
COc1cccc(-c2ccc3c(c2)O[C@H](CN(C)Cc2cncnc2)[C@@H](C)CN([C@H](C)CO)S3(=O)=O)c1 | inactive
C[C@@H]1CN([C@@H](C)CO)C(=O)Cc2cc(NC(=O)Nc3ccc(C(F)(F)F)cc3)ccc2O[C@@H]1CN(C)Cc1ccc(C(F)(F)F)cc1 | active
O=C(C[C@@H]1C[C@@H]2c3cc(NS(=O)(=O)c4ccc(F)cc4)ccc3O[C@@H]2[C@H](CO)O1)N1CCCCC1 | inactive
C[C@@H]1CN([C@H](C)CO)C(=O)c2cccc(NS(=O)(=O)c3ccc(Cl)cc3)c2O[C@H]1CN(C)Cc1ccc(C(=O)Nc2ccccc2N)cc1 | inactive
Nc1ncnc(N[C@H]2CCS(=O)(=O)C2)c1[N+](=O)[O-] | inactive
COc1cccc(-c2ccc3c(c2)O[C@@H](CN(C)C(=O)C2CC2)[C@H](C)CN([C@@H](C)CO)S3(=O)=O)c1 | inactive
C[C@H]1CCCCO[C@@H](CN(C)CC2CCCCC2)[C@@H](C)CN([C@@H](C)CO)C(=O)c2cc(NC(=O)CCCN(C)C)ccc2O1 | active
C[C@@H]1CN([C@@H](C)CO)C(=O)c2cccc(NC(=O)Nc3ccc(F)cc3)c2O[C@@H]1CN(C)S(C)(=O)=O | inactive
Cn1c([N+](=O)[O-])cnc1COC(N)=O | inactive
C[C@@H]1CN([C@@H](C)CO)C(=O)c2cc(NC(=O)CCC(F)(F)F)ccc2O[C@H]1CN(C)Cc1ccc(Cl)c(Cl)c1 | active
Cc1noc(C)c1NC(=O)Nc1ccc2c(c1)C(=O)N([C@H](C)CO)C[C@H](C)[C@@H](CN(C)S(=O)(=O)c1cn(C)cn1)O2 | inactive
C[C@@H]1O[C@@H](O[C@H]2[C@H](O)[C@@H](O)[C@H](OC(=O)[C@]34CCC(C)(C)C[C@H]3C3=CC[C@H]5[C@@]6(C)CC[C@H](O[C@@H]7O[C@H](C(=O)O)[C@@H](O)[C@H](O)[C@H]7O)C(C)(C)[C@@H]6CC[C@@]5(C)[C@]3(C)CC4)O[C@@H]2CO)[C@H](O)[C@H](O)[C@H]1O | inactive
CC(C)NC(=O)N[C@H]1C=C[C@H](CC(=O)NCCCN(C)C)O[C@@H]1CO | inactive
Cc1noc(C)c1NC(=O)Nc1ccc2c(c1)CC(=O)N([C@@H](C)CO)C[C@@H](C)[C@@H](CN(C)CC1CC1)O2 | inactive
C[C@@H]1CCCCO[C@@H](CN(C)C(=O)Nc2ccc(C(F)(F)F)cc2)[C@H](C)CN([C@@H](C)CO)C(=O)c2cc(NC(=O)CCC(F)(F)F)ccc2O1 | inactive
C[C@H](CO)N1C[C@H](C)[C@H](CN(C)S(=O)(=O)c2ccc(F)cc2)OCCCC[C@H](C)Oc2ccc(NC(=O)Nc3ccc(C(F)(F)F)cc3)cc2C1=O | inactive
C[C@@H]1CN([C@H](C)CO)C(=O)c2cc(NS(C)(=O)=O)ccc2O[C@H]1CN(C)C(=O)Nc1ccc2c(c1)OCO2 | inactive
COc1ccc(NC(=O)Nc2cccc3c2O[C@@H](CN(C)S(C)(=O)=O)[C@H](C)CN([C@H](C)CO)C3=O)cc1 | inactive

Structure (SMILES) | cytotoxicity call
C[C@H]1CN([C@@H](C)CO)C(=O)c2cccc(NC(=O)Nc3ccc(F)cc3)c2O[C@H]1CN(C)CC1CCCCC1 | inactive
COc1ccc(S(=O)(=O)Nc2ccc3c(c2)C(=O)N([C@@H](C)CO)C[C@@H](C)[C@H](CN(C)Cc2ccc(-c4ccccc4)cc2)O3)cc1 | inactive
C[C@H]1CN([C@@H](C)CO)C(=O)c2cccc(NC(=O)C3CCCCC3)c2O[C@@H]1CN(C)Cc1ccc(C(=O)Nc2ccccc2N)cc1 | inactive
COc1ccc(C2Sc3ccccc3N(CCN(C)C)C(=O)C2OC(C)=O)cc1.Cl (configuration not stated) | inactive
COc1cc(C=O)ccc1O | active
COC(=O)[C@H]1CCNCCC1=O | inactive
Cc1ccc(S(=O)(=O)Nc2ccc3c(c2)C(=O)N([C@@H](C)CO)C[C@H](C)[C@@H](CN(C)Cc2ccc(Oc4ccccc4)cc2)O3)cc1 | inactive
CO[C@H]1CN(C)C(=O)c2ccc(NS(=O)(=O)c3cn(C)cn3)cc2OC[C@H](C)N(CC2CC2)C[C@H]1C | inactive
C[C@H](CO)N1C[C@H](C)[C@H](CN(C)C(=O)Nc2cccc3ccccc23)Oc2ccc(NC(=O)NC3CCCCC3)cc2CC1=O | inactive
COc1ccc(CN(C)C[C@@H]2Oc3ccc(NC(=O)Nc4ccc(C(F)(F)F)cc4)cc3C(=O)N([C@H](C)CO)C[C@H]2C)cc1 | active
C[C@H]1CN([C@@H](C)CO)C(=O)c2cc(NC(=O)Cn3cnnn3)ccc2O[C@H]1CN(C)S(=O)(=O)c1ccc(F)cc1 | inactive
Cc1noc(C)c1NC(=O)Nc1cccc2c1O[C@@H](CN(C)S(=O)(=O)c1cn(C)cn1)[C@@H](C)CN([C@H](C)CO)C2=O | inactive
COc1ccc(S(=O)(=O)N(C)C[C@H]2Oc3ccc(NS(=O)(=O)c4ccccc4)cc3C(=O)N([C@H](C)CO)C[C@@H]2C)cc1 | inactive
C[C@H]1CN([C@@H](C)CO)C(=O)c2cccc(NC(=O)C3CCCCC3)c2O[C@@H]1CN(C)S(=O)(=O)c1cn(C)cn1 | inactive
COc1ccccc1NC(=O)N(C)C[C@H]1Oc2cc(Br)ccc2S(=O)(=O)N([C@@H](C)CO)C[C@H]1C | inactive
COc1ccc(CN(C)C[C@H]2Oc3ccc(NC(=O)Nc4cccc5ccccc45)cc3C(=O)N([C@@H](C)CO)C[C@H]2C)cc1 | inactive
C[C@H]1CN([C@@H](C)CO)C(=O)c2cc(C#Cc3ccccc3F)cnc2O[C@H]1CN(C)S(=O)(=O)c1ccccc1F | inactive
C[C@H]1CN([C@@H](C)CO)C(=O)c2cc(NC(=O)NC3CCCCC3)ccc2O[C@H]1CN(C)Cc1ccc(Oc2ccccc2)cc1 | inactive
C[C@H](CO)N1C[C@H](C)[C@@H](CN(C)CC2CCCCC2)OCCCC[C@H](C)Oc2ccc(NC(=O)Nc3cccc4ccccc34)cc2C1=O | active
CC(=O)O[C@@H]1[C@H](OC(C)=O)N(C(C)=O)C(=O)N1C(C)=O | inactive
C[C@@H]1CN([C@@H](C)CO)C(=O)c2cccc(NC(=O)c3ccncc3)c2O[C@@H]1CN(C)Cc1ccc2c(c1)OCO2 | inactive
C[C@H]1CN([C@@H](C)CO)C(=O)Cc2cc(NC(=O)Cc3cn(C)c4ccccc34)ccc2O[C@@H]1CN(C)Cc1ccc(Cl)c(Cl)c1 | inactive
CCC[C@@H](O)C#Cc1cnc2c(c1)C(=O)N([C@H](C)CO)C[C@H](C)[C@H](CN(C)S(=O)(=O)c1ccccc1)O2 | inactive
COc1cccc(S(=O)(=O)N(C)C[C@H]2Oc3ncc(C#CCC(C)C)cc3C(=O)N([C@H](C)CO)C[C@H]2C)c1 | inactive

Structure (SMILES) | cytotoxicity call
C[C@@H]1CN([C@H](C)CO)C(=O)c2cc(C#Cc3cccnc3)cnc2O[C@H]1CN(C)S(=O)(=O)c1ccccc1F | inactive
C[C@H](CO)N1C[C@H](C)[C@H](CN(C)S(=O)(=O)c2ccc(F)cc2)Oc2c(NS(=O)(=O)c3ccccc3)cccc2C1=O | inactive
CNc1cc(=O)n(C)c(=O)n1C | inactive
COCCOC(=O)N1C(=O)[C@@]2(c3cc(C#CC4=CCCCC4)ccc31)[C@H](C(=O)N1CCc3cc(OC)c(OC)cc3C1)[C@H]1C(=O)O[C@H](c3ccccc3)[C@H](c3ccccc3)N1[C@@H]2c1ccccc1OCCO | active
C[C@@H]1CCCCO[C@H](CN(C)Cc2ccc3c(c2)OCO3)[C@H](C)CN([C@H](C)CO)C(=O)c2cc(NS(=O)(=O)c3ccc(F)cc3)ccc2O1 | inactive
C=c1ccccc1=C1NN=C(CN2CCCC2)O1 | inactive
Cc1coc2c1C(=O)C(=O)c1c-2ccc2c1CCCC2(C)C | active
C[C@H](CO)N1C[C@H](C)[C@H](CN(C)Cc2ccc3c(c2)OCO3)Oc2ccc(NS(C)(=O)=O)cc2C1=O | inactive
C[C@@H]1CN([C@@H](C)CO)C(=O)c2cc(C#CC3(O)CCCC3)cnc2O[C@H]1CN(C)C(=O)Nc1ccc2c(c1)OCO2 | inactive
C[C@@H]1CN([C@H](C)CO)C(=O)c2cccc(NS(=O)(=O)c3cn(C)cn3)c2O[C@@H]1CN(C)S(C)(=O)=O | inactive
C[C@@H]1CCCCO[C@H](CN(C)C(=O)NC2CCCCC2)[C@H](C)CN([C@@H](C)CO)C(=O)c2cc(NC(=O)Nc3ccc(C(F)(F)F)cc3)ccc2O1 | inactive
Cn1cnc(CCNC(=O)C[C@@H]2CC[C@@H]3[C@H](COC[C@@H](O)CN3C(=O)Nc3ccc(Cl)cc3)O2)c1 | inactive
CC(=O)CC(c1ccccc1)c1c(O)c2ccccc2oc1=O (configuration not stated) | active
C[C@H]1CN([C@@H](C)CO)C(=O)c2cc(NC(=O)C3CC3)ccc2O[C@H]1CN(C)Cc1ccc(-c2ccccc2)cc1 | inactive
COc1ccc(S(=O)(=O)N(C)C[C@@H]2Oc3ccc(NS(=O)(=O)c4ccccc4)cc3C(=O)N([C@@H](C)CO)C[C@@H]2C)cc1 | inactive
CCc1nc2ccc(C(=O)Nc3cccc(OCC(=O)N(C)C)c3)cn2c1N(C)Cc1cc2ccccc2s1 | inactive
C[C@@H]1CN([C@H](C)CO)C(=O)c2cc(NC(=O)Cn3cnnn3)ccc2O[C@@H]1CN(C)C(=O)Nc1ccccc1 | inactive
C[C@H]1CN([C@@H](C)CO)C(=O)c2cccc(NC(=O)Nc3ccc(C(F)(F)F)cc3)c2O[C@@H]1CN(C)Cc1ccc(C(=O)Nc2ccccc2N)cc1 | inactive
COc1ccc(/C=C/CN2CCC(C(=O)N[C@@H](c3ccc(F)cc3)c3ccc4ccccc4n3)CC2)cc1 | active
COCCOC(=O)C1=C(C)NC(C)=C(C(=O)OC(C)C)C1c1cccc([N+](=O)[O-])c1 (configuration not stated) | inactive
C[C@H]1CN([C@@H](C)CO)C(=O)c2cc(C#Cc3ccccc3F)cnc2O[C@@H]1CN(C)C(=O)c1ccc2c(c1)OCO2 | inactive
CCCCC[C@H]1C[C@H](O[C@H]2O[C@@H](CO)[C@@H](O)[C@@H](O)[C@@H]2O)CC(=O)O1 | inactive
COCC(=O)N1C[C@H](C)[C@H](OC)CN(C)C(=O)c2ccc(NC(=O)c3ccc(OC)cc3)cc2OC[C@H]1C | inactive
C[C@@H]1CN([C@H](C)CO)C(=O)c2cc(NC(=O)Cc3ccccc3)ccc2O[C@@H](C)CCCCO[C@@H]1CN(C)CC1CCCCC1 | inactive
